# Test results reported in the supplement of paper PMC12645437, “Orthogonal IMiD-Degron Pairs Induce Selective Protein Degradation in Cells” (ACS Chemical Biology, 2025).
# The full ranking holds about 8,300 sequences; the median of “log2 fold change of degron read counts, EGFP-low vs EGFP+ sorted cells (limma voom), compound-induced degradation” is about -1.1, and the highest 2% start at about 3.2. This is one part of a sample in which the highest values are shown more often than they occur.
# T1: CRBN, Q96SW2
# T1 chain: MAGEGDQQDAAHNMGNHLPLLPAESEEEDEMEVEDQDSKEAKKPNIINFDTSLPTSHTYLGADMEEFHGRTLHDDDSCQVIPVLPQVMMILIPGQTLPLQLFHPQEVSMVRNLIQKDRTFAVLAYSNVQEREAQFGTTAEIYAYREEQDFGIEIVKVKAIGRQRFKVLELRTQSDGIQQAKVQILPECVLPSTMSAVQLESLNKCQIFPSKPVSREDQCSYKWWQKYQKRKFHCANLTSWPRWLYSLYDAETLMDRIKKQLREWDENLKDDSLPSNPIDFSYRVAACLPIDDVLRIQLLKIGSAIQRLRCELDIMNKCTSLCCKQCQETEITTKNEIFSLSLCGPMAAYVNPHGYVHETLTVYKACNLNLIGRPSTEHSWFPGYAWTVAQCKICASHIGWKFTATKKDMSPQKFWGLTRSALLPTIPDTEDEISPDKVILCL
# Target: T1, CRBN, Q96SW2
# Assay: log2 fold change of degron read counts, EGFP-low vs EGFP+ sorted cells (limma voom), compound-induced degradation; higher = more compound-induced degradation of the degron-EGFP fusion; degrons are variants of IKZF1/3 zinc finger 2; compound dose not given here
# Conditions: Jurkat, 18 h
# [1] = compound: compound 19 (5-tert-butyl-thalidomide)
# [2] = compound: compound 22 (5-morpholino-thalidomide)
# [3] = compound: compound 33 (diphenyl IMiD analogue)
# 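Note: pooled lentiviral library of zinc finger degron-EGFP fusions in mCherry-positive Jurkat cells, FACS-sorted after compound exposure, with degron abundance counted by next-generation sequencing.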
Sequence,log2 fold change of degron read counts [1],log2 fold change of degron read counts [2],log2 fold change of degron read counts [3],log2 fold change of degron read counts (compound: thalidomide)
"FDCPVCGAEFTQKGNLLRHIKL [46F_47D_49P_50V_52G_53A_54E_55F_67L_, Q9UKT9]",-0.42,-1.74,0.6,0.131
"FSCDVCGAAFTQKGNLLRHIKL [46F_47S_49D_50V_52G_53A_54A_55F_67L_, Q9UKT9]",1.56,1.45,1.14,-0.292
"LICEICGFTCTQKGNLLRHIKL [46L_47I_49E_50I_52G_53F_54T_55C_67L_, Q9UKT9]",0.795,2.24,2.34,3.13
"FWCEICGRPFTQKGNLLRHIKL [46F_47W_49E_50I_52G_53R_54P_55F_67L_, Q9UKT9]",1.92,0.403,0.52,-0.912
"FGCEICGAPFTQKGNLLRHIKL [46F_47G_49E_50I_52G_53A_54P_55F_67L_, Q9UKT9]",1.88,0.802,-0.557,-0.51
"FNCEQCGAPFTQKGNLLRHIKL [46F_47N_49E_50Q_52G_53A_54P_55F_67L_, Q9UKT9]",-1.19,-2,-2.69,-2.17
"FICEICGADFTQKGNLLRHIKL [46F_47I_49E_50I_52G_53A_54D_55F_67L_, Q9UKT9]",-2.33,-0.887,-0.381,0.298
"FNCEICGADFTQKGNLLRHIKL [46F_47N_49E_50I_52G_53A_54D_55F_67L_, Q9UKT9]",-1.15,-2.31,-1.14,-1.4
"FICEICGAPFTQKGNLLRHIKL [46F_47I_49E_50I_52G_53A_54P_55F_67L_, Q9UKT9]",2.83,3.53,2.76,3.43
"FQCEICGADFTQKGNLLRHIKL [46F_47Q_49E_50I_52G_53A_54D_55F_67L_, Q9UKT9]",-0.47,0.00637,1.29,3
"FQCEICGRPFTQKGNLLRHIKL [46F_47Q_49E_50I_52G_53R_54P_55F_67L_, Q9UKT9]",-0.793,-0.383,-1.07,1.31
"FNCEICGAPFTQKGNLLRHIKL [46F_47N_49E_50I_52G_53A_54P_55F_67L_, Q9UKT9]",3.39,2.54,0.567,1.58
"FWCEICGADFTQKGNLLRHIKL [46F_47W_49E_50I_52G_53A_54D_55F_67L_, Q9UKT9]",0.346,0.98,-0.492,-1.5
"FQCEICGAPFTQKGNLLRHIKL [46F_47Q_49E_50I_52G_53A_54P_55F_67L_, Q9UKT9]",3.69,3.61,2.03,3.72
"FWCEICGAPFTQKGNLLRHIKL [46F_47W_49E_50I_52G_53A_54P_55F_67L_, Q9UKT9]",3.82,3.42,2.64,1.23
"LYCNQCGFFCTQKGNLLRHIKL [46L_47Y_49N_50Q_52G_53F_54F_55C_67L_, Q9UKT9]",-0.205,-0.821,-0.706,-0.795
"FFCDICGAGFTQKGNLLRHIKL [46F_47F_49D_50I_52G_53A_54G_55F_67L_, Q9UKT9]",2.9,1.78,0.35,-0.766
"FQCNQCGHIFTQKGNLLRHIKL [46F_47Q_49N_50Q_52G_53H_54I_55F_67L_, Q9UKT9]",-2.78,-2.92,-2.91,-2.7
